Data as given in PubChem BioAssay (EPA / NIEHS).
The source made the active and inactive calls. The calls were made as follows: active = hit-call score of the fitted dose curve at least 0.9, where 1 is the maximum; inactive = score below 0.9.

Legend:
[1] = molecular target: Transcription factor E2F1 (Homo sapiens) (UniProt Q01094); assay: ATG_E2F_CIS: Attagene CIS-FACTORIAL HepG2 Assay for human E2F Transcription Factor 1 (AID 2282935); settings: HepG2 Attagene cis-reporter, E2F reporter RNA transcripts; actives raise or lower the signal
Sequence of Transcription factor E2F1 (Homo sapiens) (Q01094 whole entry, looked up): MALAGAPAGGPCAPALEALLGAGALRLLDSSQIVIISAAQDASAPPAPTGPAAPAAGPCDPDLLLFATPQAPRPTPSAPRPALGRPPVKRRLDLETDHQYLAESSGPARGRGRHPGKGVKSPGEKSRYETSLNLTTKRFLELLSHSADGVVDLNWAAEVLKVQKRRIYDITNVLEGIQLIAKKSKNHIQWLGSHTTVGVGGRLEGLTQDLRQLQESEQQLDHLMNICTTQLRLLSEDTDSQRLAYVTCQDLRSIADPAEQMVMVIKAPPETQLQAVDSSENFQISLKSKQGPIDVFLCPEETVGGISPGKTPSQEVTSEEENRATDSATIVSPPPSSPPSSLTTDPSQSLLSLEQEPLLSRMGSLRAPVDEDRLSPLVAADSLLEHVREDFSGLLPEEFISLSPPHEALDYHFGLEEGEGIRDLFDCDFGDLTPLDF
In short: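 HepG2 cells transiently transfected with multiplexed cis-element reporter units, dosed for 24 h. Reporter mRNA measured by RT-PCR, 6-FAM primer-extension labeling, HpaI digestion and capillary electrophoresis; bidirectional fit versus DMSO baseline.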

[2] = ATG_E_Box_CIS: Attagene CIS-FACTORIAL HepG2 Assay for human Enhancer Box (E-box) (AID 2282936); settings: HepG2 E-box cis-reporter transcription, actives raise or lower the signal
In short: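 HepG2 cells transiently transfected with multiplexed cis-element reporter units sensing endogenous transcription factor activity; 24 h compound exposure. Reporter mRNA measured by RT-PCR, 6-FAM primer extension, HpaI digestion and capillary electrophoresis; bidirectional fit versus DMSO.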

[3] = ATG_M_61_CIS: Attagene CIS-FACTORIAL HepG2 Assay for M61 Transcription Factor (Internal Marker) (AID 2282937); settings: HepG2 Attagene CIS-FACTORIAL M61 internal marker reporter; actives raise or lower the signal
In short: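 HepG2 cells transiently transfected with cis-element-driven multiple reporter transcription units, dosed for 24 h. Reporter mRNA measured by RT-PCR, 6-FAM primer-extension labelling, HpaI digestion and capillary electrophoresis; bidirectional fit versus DMSO baseline.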

[4] = ATG_EGR_CIS: Attagene CIS-FACTORIAL HepG2 Assay for human Early Growth Response 1 (EGR1) (AID 2282938); settings: HepG2 Attagene CIS-FACTORIAL EGR reporter mRNA; actives raise or lower the signal
In short: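 HepG2 cells transiently transfected with cis-promoter-driven multiplexed reporter transcription units; reporter mRNA measured 24 h after compound dosing by RT-PCR, 6-FAM primer extension, HpaI digestion and capillary electrophoresis. Bidirectional fit versus DMSO baseline.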

[5] = ATG_M_19_CIS: Attagene CIS-FACTORIAL HepG2 Assay for M19 Transcription Factor (Internal Marker) (AID 2282939); settings: HepG2 Attagene CIS-FACTORIAL M19 internal marker reporter; actives raise or lower the signal
In short: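 Internal marker readout, fitted in both directions against DMSO, from HepG2 cells carrying transfected cis-element reporter constructs; RT-PCR and capillary electrophoresis of reporter mRNA after 24 h exposure.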

[6] = ATG_ERE_CIS: Attagene CIS-FACTORIAL HepG2 Assay for Estrogen Response Element (ERE) (AID 2282940); settings: HepG2 ERE cis-reporter, Attagene RNA transcript; actives raise or lower the signal
In short: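 After 24 h compound treatment, RNA from transfected HepG2 cells was reverse-transcribed, reporter cDNA PCR-amplified, FAM-labelled, HpaI-cut and resolved by capillary electrophoresis. ERE-driven cis reporter transcripts reflect endogenous factors; gain or loss scored against DMSO.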

[7] = ATG_Ets_CIS: Attagene CIS-FACTORIAL HepG2 Assay for human Erythroblast Transformation Specific (ETS) (AID 2282941); settings: HepG2 ETS cis-reporter transcription, actives raise or lower the signal
In short: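 HepG2 cells transfected with multiple cis-regulated reporter units measuring endogenous ETS-driven transcription, 24 h after dosing. Reporter mRNA quantified by RT-PCR with capillary electrophoresis; bidirectional fit relative to DMSO.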

[8] = molecular target: Hepatocyte nuclear factor 3-beta (Homo sapiens) (UniProt Q9Y261); assay: ATG_FoxA2_CIS: Attagene CIS-FACTORIAL HepG2 Assay for human Forkhead box A2 (FOXA2) (AID 2282942); settings: HepG2 cis-reporter transcription factor activity, 24 h; actives raise or lower the signal
Sequence of Hepatocyte nuclear factor 3-beta (Homo sapiens) (Q9Y261 whole entry, looked up): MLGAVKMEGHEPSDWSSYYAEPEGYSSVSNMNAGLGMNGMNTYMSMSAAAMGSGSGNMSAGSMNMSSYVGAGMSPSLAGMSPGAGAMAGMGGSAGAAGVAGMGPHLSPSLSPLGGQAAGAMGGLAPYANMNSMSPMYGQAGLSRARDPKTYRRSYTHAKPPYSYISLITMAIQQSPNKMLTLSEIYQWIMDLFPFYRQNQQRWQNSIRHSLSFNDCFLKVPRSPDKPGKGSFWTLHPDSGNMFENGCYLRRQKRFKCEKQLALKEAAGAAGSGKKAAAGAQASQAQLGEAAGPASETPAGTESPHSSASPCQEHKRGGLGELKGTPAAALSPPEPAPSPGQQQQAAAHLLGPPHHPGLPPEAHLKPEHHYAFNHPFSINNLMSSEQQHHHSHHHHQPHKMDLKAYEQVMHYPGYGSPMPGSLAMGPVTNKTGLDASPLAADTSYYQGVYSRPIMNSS
In short: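 HepG2 cells transiently transfected with multiple cis-regulated reporter transcription units, dosed for 24 h. Reporter mRNA measured by RT-PCR, 6-FAM labelling, HpaI digestion and capillary electrophoresis; bidirectional fitting against DMSO baseline.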

[9] = ATG_FoxO_CIS: Attagene CIS-FACTORIAL HepG2 Assay for human Forkhead box O (FoxO) (AID 2282943); settings: HepG2 Attagene cis-reporter, FoxO element, mRNA; actives raise or lower the signal
In short: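 HepG2 cells transiently transfected with cis-promoter-driven multiple reporter transcription units; 24 h after chemical dosing, reporter mRNA quantified by RT-PCR, fluorescent primer extension, HpaI digestion and capillary electrophoresis. Bidirectional fitting versus DMSO baseline.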

[10] = ATG_GATA_CIS: Attagene CIS-FACTORIAL HepG2 Assay for human GATA Binding Protein (AID 2282944); settings: HepG2 GATA cis-element reporter, Attagene multiplex mRNA; actives raise or lower the signal
In short: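 Reporter transcripts from a GATA cis-regulated unit, among multiplexed reporters in transfected HepG2 cells, were measured by RT-PCR with capillary electrophoresis after 24 h dosing. Induction or loss scored relative to DMSO.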

[11] = ATG_GLI_CIS: Attagene CIS-FACTORIAL HepG2 Assay for human Zinc Finger Protein GLI1 (AID 2282945); settings: HepG2, Attagene cis-factorial reporter mRNA, GLI element; actives raise or lower the signal
In short: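 HepG2 cells transiently transfected with cis-promoter multiplexed reporter units report endogenous transcription factor activity. After 24 h chemical exposure, reporter mRNA was quantified by RT-PCR, 6-FAM labelling, HpaI digestion and capillary electrophoresis, with bidirectional fitting against DMSO.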

[12] = ATG_GRE_CIS: Attagene CIS-FACTORIAL HepG2 Assay for human Glucocorticoid Response Elements (GRE) (AID 2282947); settings: HepG2 GRE cis-reporter, Attagene multiplex mRNA; actives raise or lower the signal
In short: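 HepG2 cells transiently transfected with multiple cis-promoter reporter units measure endogenous TF activity; 24 h compound exposure. Reporter mRNA quantified by RT-PCR, FAM labelling, HpaI digestion and capillary electrophoresis; bidirectional fit vs DMSO baseline.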

[13] = ATG_ISRE_CIS: Attagene CIS-FACTORIAL HepG2 Assay for human Interferon Regulatory Factor 1 (IRF1) binding to an Interferon-Stimulated Response Element (ISRE) (AID 2282948); settings: HepG2 ISRE cis-reporter (Attagene), mRNA transcription readout; actives raise or lower the signal
In short: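 Transiently transfected HepG2 cells carrying cis-element reporter units, dosed 24 hours. Reporter mRNA quantified by RT-PCR, fluorescent primer extension, HpaI digestion and capillary electrophoresis. Bidirectional fitting relative to DMSO.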

[14] = ATG_M_06_CIS: Attagene CIS-FACTORIAL HepG2 Assay for M06 Transcription Factor (Internal Marker) (AID 2282950); settings: HepG2 Attagene CIS-FACTORIAL M06 internal marker reporter; actives raise or lower the signal
In short: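 Serves as a background control readout. Transfected HepG2 exposed to compounds for 24 h, then reporter transcripts quantified by fluorescent RT-PCR and capillary electrophoresis. Both directions fitted against DMSO baseline.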

[15] = molecular target: Hypoxia-inducible factor 1-alpha (Homo sapiens) (UniProt Q16665); assay: ATG_HIF1a_CIS: Attagene CIS-FACTORIAL HepG2 Assay for human Hypoxia Inducible Factor 1 (HIF1A) (AID 2282951); settings: HepG2 Attagene cis-factorial HIF1a reporter transcription; actives raise or lower the signal
Sequence of Hypoxia-inducible factor 1-alpha (Homo sapiens) (Q16665 whole entry, looked up): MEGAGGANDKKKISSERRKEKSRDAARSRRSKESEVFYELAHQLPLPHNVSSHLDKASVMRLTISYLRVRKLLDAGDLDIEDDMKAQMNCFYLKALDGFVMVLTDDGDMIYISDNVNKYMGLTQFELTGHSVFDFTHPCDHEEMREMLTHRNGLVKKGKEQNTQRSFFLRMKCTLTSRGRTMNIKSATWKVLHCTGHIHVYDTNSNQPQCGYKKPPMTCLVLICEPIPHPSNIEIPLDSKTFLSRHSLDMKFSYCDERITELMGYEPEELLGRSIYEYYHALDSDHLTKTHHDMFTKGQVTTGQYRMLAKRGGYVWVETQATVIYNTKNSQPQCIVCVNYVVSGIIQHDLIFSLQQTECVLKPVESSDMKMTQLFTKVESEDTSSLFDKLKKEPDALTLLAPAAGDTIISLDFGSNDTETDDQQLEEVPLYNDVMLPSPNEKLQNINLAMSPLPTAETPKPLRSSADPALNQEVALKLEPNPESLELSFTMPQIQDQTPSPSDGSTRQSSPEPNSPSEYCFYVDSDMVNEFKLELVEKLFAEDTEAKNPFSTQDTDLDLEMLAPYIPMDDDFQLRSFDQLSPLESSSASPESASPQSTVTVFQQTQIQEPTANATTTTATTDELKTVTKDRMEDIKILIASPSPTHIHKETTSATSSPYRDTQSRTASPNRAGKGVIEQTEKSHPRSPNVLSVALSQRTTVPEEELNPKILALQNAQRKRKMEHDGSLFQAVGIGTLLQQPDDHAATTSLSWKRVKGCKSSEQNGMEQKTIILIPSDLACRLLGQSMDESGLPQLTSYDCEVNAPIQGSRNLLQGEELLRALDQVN
In short: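 HepG2 cells transiently transfected with multiplexed cis-promoter reporter units; reporter mRNA read 24 h after dosing by RT-PCR, 6-FAM primer-extension labelling, HpaI digestion and capillary electrophoresis. Bidirectional fit versus DMSO baseline.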

[16] = molecular target: Hepatocyte nuclear factor 6 (Homo sapiens) (UniProt Q9UBC0); assay: ATG_HNF6_CIS: Attagene CIS-FACTORIAL HepG2 Assay for human Hepatocyte Nuclear Factor 6 (HNF6) (AID 2282952); settings: HepG2 Attagene cis-factorial HNF6 reporter transcription; actives raise or lower the signal
Sequence of Hepatocyte nuclear factor 6 (Homo sapiens) (Q9UBC0 whole entry, looked up): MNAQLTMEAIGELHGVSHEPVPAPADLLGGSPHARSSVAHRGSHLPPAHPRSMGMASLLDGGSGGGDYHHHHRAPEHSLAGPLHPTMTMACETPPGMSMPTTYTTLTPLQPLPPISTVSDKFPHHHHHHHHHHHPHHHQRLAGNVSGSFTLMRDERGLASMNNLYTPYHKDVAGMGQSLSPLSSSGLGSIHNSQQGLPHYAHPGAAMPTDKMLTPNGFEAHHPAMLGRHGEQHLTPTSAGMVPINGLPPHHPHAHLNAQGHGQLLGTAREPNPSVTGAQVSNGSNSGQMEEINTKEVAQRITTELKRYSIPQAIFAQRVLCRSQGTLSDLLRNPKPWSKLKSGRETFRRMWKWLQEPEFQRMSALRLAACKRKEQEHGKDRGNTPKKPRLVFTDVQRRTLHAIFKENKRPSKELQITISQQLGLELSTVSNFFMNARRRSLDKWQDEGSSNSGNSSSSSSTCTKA
In short: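 Cells are HepG2 carrying transiently transfected cis-promoter reporter units. Treatment lasts 24 h, after which reporter transcripts are reverse-transcribed, amplified, FAM-labelled and sized by capillary electrophoresis. DMSO serves as baseline.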

[17] = molecular target: Heat shock factor protein 1 (Homo sapiens) (UniProt Q00613); assay: ATG_HSE_CIS: Attagene CIS-FACTORIAL HepG2 Assay for human Heat Shock Transcription Factor 1 (HSE) (AID 2282953); settings: HepG2 HSE cis-reporter, Attagene RNA transcription; actives raise or lower the signal
Sequence of Heat shock factor protein 1 (Homo sapiens) (Q00613 whole entry, looked up): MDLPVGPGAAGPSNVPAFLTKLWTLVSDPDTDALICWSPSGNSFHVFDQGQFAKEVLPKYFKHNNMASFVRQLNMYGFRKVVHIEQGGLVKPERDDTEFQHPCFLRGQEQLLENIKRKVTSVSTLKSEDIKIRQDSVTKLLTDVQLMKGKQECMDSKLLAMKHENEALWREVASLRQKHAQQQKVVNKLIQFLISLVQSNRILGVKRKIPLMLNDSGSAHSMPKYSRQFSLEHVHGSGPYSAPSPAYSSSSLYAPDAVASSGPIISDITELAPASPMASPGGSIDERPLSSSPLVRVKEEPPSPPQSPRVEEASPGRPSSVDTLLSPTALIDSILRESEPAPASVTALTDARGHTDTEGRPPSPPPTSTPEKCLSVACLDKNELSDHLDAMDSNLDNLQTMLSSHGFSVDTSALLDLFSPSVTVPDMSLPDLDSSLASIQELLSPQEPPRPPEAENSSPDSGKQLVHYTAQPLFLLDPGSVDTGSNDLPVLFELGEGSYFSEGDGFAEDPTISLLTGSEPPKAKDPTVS
In short: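 Endogenous transcription factor activity in transiently transfected HepG2, read as reporter mRNA by RT-PCR with fluorescent capillary electrophoresis after 24 h. Gain or loss of signal fitted versus DMSO baseline.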

[18] = molecular target: Bile acid receptor (Homo sapiens) (UniProt Q96RI1); assay: ATG_IR1_CIS: Attagene CIS-FACTORIAL HepG2 Assay for human Nuclear Receptor Subfamily 1 Group H Member 4 (NR1H4), IR1 submotif (AID 2282946); settings: IR1 reporter transcription, actives raise or lower the signal
Sequence of Bile acid receptor (Homo sapiens) (Q96RI1 whole entry, looked up): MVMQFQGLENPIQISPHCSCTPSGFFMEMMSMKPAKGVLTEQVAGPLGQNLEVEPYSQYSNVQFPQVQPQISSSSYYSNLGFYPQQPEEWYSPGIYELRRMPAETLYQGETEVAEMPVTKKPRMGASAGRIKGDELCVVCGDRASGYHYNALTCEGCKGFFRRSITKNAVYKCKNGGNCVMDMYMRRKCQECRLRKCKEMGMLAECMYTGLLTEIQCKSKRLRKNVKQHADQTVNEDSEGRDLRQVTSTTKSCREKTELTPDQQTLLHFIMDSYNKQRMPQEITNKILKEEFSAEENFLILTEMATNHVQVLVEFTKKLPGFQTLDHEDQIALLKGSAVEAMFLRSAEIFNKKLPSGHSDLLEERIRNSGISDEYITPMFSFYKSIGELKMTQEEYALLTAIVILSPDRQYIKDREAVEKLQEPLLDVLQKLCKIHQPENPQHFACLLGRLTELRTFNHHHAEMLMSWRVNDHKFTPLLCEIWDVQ
In short: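 Transient MRTU transfection, HepG2; 24 h dosing; RNA → RT-PCR → 6-FAM primer extension → HpaI digest → capillary electrophoresis fluorescence. Gain/loss of signal fitted relative to DMSO.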

[19] = ATG_M_32_CIS: Attagene CIS-FACTORIAL HepG2 Assay for M32 Transcription Factor (Internal Marker) (AID 2282949); settings: HepG2 Attagene cis-factorial M32 reporter, mRNA; actives raise or lower the signal;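 also: background control marker of the multiplexed CIS panel rather than a real target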
In short: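 Internal background marker read-out: RT-PCR/capillary electrophoresis fluorescence of reporter transcripts from transiently transfected HepG2 cells after 24 h chemical exposure. Activity fitted bidirectionally relative to DMSO negative control.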

[20] = ATG_MRE_CIS: Attagene CIS-FACTORIAL HepG2 Assay for human Metal Responsive Element (MRE) (AID 2282954); settings: HepG2 MRE cis-reporter transcription, Attagene multiplex; actives raise or lower the signal
In short: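 HepG2 cells transiently transfected with multiple cis-element reporter units measure endogenous MTF1-driven transcription. After 24 h compound exposure, reporter mRNA is quantified by RT-PCR with 6-FAM labelling, HpaI digestion and capillary electrophoresis; bidirectional fits versus DMSO.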

## CCOC(=O)COc1cc(-n2ncc(C(F)(F)F)c(C)c2=O)c(F)cc1Cl
[1]
  outcome: inactive
[2]
  outcome: inactive
[3]
  outcome: inactive
[4]
  outcome: inactive
[5]
  outcome: inactive
[6]
  outcome: inactive
[7]
  outcome: inactive
[8]
  outcome: inactive
[9]
  outcome: inactive
[10]
  outcome: inactive
[11]
  outcome: inactive
[12]
  outcome: inactive
[13]
  outcome: inactive
[14]
  outcome: inactive
[15]
  outcome: inactive
[16]
  outcome: inactive
[17]
  outcome: inactive

## CCOC(=O)NCCOc1ccc(Oc2ccccc2)cc1
[1]
  outcome: inactive
[2]
  outcome: inactive
[3]
  outcome: inactive
[4]
  AC50: 50 µM (active)
[5]
  outcome: inactive
[6]
  AC50: 12.6 µM (active)
[7]
  outcome: inactive
[8]
  outcome: inactive
[9]
  outcome: inactive
[10]
  outcome: inactive
[11]
  outcome: inactive
[18]
  AC50: 88.9 µM (active)
[13]
  outcome: inactive
[14]
  outcome: inactive
[16]
  outcome: inactive
[17]
  AC50: 78.1 µM (active)

## CCNc1nc(N)nc(Cl)n1
[1]
  outcome: inactive
[2]
  outcome: inactive
[3]
  outcome: inactive
[4]
  outcome: inactive
[5]
  outcome: inactive
[7]
  outcome: inactive
[8]
  outcome: inactive
[9]
  outcome: inactive
[10]
  outcome: inactive
[11]
  outcome: inactive
[13]
  outcome: inactive
[19]
  outcome: inactive
[14]
  outcome: inactive
[16]
  outcome: inactive
[17]
  outcome: inactive
[20]
  outcome: inactive

## C=CCOC(Cn1ccnc1)c1ccc(Cl)cc1Cl (stereo not drawn)
[1]
  outcome: inactive
[2]
  outcome: inactive
[3]
  outcome: inactive
[4]
  AC50: 30.9 µM (active)
[5]
  outcome: inactive
[7]
  outcome: inactive
[8]
  outcome: inactive
[9]
  outcome: inactive
[10]
  outcome: inactive
[11]
  outcome: inactive
[12]
  outcome: inactive
[13]
  outcome: inactive
[14]
  outcome: inactive
[15]
  AC50: 17.4 µM (active)
[16]
  outcome: inactive
[17]
  AC50: 84.4 µM (active)
[20]
  AC50: 24.5 µM (active)

## CCCCC(CC)COC(=O)c1ccccc1C(=O)O (stereo not drawn)
[1]
  outcome: inactive
[2]
  outcome: inactive
[3]
  outcome: inactive
[4]
  outcome: inactive
[5]
  outcome: inactive
[7]
  outcome: inactive
[8]
  outcome: inactive
[9]
  outcome: inactive
[10]
  outcome: inactive
[11]
  outcome: inactive
[12]
  outcome: inactive
[13]
  outcome: inactive
[14]
  outcome: inactive
[16]
  outcome: inactive
[17]
  outcome: inactive

## CCCCOCCOCCOCc1cc2c(cc1CCC)OCO2
[1]
  AC50: 58.4 µM (active)
[2]
  outcome: inactive
[3]
  outcome: inactive
[4]
  outcome: inactive
[5]
  outcome: inactive
[7]
  outcome: inactive
[8]
  outcome: inactive
[9]
  outcome: inactive
[10]
  outcome: inactive
[11]
  outcome: inactive
[18]
  outcome: inactive
[13]
  outcome: inactive
[14]
  outcome: inactive
[16]
  outcome: inactive
[17]
  outcome: inactive

## COc1c(Cl)ccc(Cl)c1C(=O)O
[1]
  outcome: inactive
[2]
  outcome: inactive
[3]
  outcome: inactive
[4]
  outcome: inactive
[5]
  outcome: inactive
[6]
  outcome: inactive
[7]
  outcome: inactive
[8]
  outcome: inactive
[9]
  outcome: inactive
[10]
  outcome: inactive
[11]
  outcome: inactive
[13]
  outcome: inactive
[19]
  outcome: inactive
[14]
  outcome: inactive
[16]
  outcome: inactive
[17]
  outcome: inactive
[20]
  outcome: inactive
